Laboratory results reported in PubChem BioAssay (NCI).
This is part of a sample that, as a whole, favours compounds with a hit. Of some 83,000 tested, about 20% had one in any assay.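 Each cell line was grown in a 96-well plate and treated with one concentration of compound for 48 hours. Values below 10 were considered active.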 Values without a mark were called inactive. The source made the active and inactive calls.

Assays:
Assay in all cases: NCI-60 one-dose screen, 48 h (100 = growth as untreated, 0 = no growth, -100 = all killed)
Conditions in all cases: 10 µM unless noted
[1] = test system: RPMI-8226 leukemia
[2] = test system: OVCAR-8 ovarian
[3] = test system: OVCAR-5 ovarian
[4] = test system: OVCAR-4 ovarian
[5] = test system: SK-OV-3 ovarian
[6] = test system: IGROV1 ovarian
[7] = test system: OVCAR-3 ovarian
[8] = test system: NCI/ADR-RES ovarian
[9] = test system: HS 578T breast
[10] = test system: SR leukemia

O=C1C(Cl)=C(Nc2ccc(S(=O)(=O)c3ccc(NC4=C(Cl)C(=O)c5ccccc5C4=O)cc3)cc2)C(=O)c2ccccc21
growth [1]: 5.2% (active)
growth [2]: -61.8% (active)
growth [3]: 100%
growth [4]: -84.9% (active)
growth [5]: 78.9%
growth [6]: -18.5% (active)
growth [7]: -98.4% (active)
growth [8]: 43.6%

COc1ccc(OCC(CO)N2CCN(c3ccccc3)CC2)cc1 (stereo unspecified)
growth [1]: 131%
growth [2]: 93.6%
growth [3]: 103%
growth [4]: 92.4%
growth [5]: 106%
growth [6]: 112%
growth [7]: 102%
growth [9]: 96.6%
growth [8]: 99.9%

NNC(=O)c1nc2ccccc2[nH]1
growth [10]: 96.4%
growth [2]: 97.1%
growth [3]: 97.9%
growth [4]: 118%
growth [6]: 106%
growth [7]: 108%
growth [9]: 109%
growth [8]: 112%

Fc1ccc2[nH]cc(-c3nc(-c4c[nH]c5ncccc45)cs3)c2c1
growth [1]: 31.5%
growth [2]: 36.6%
growth [3]: 86.1%
growth [5]: 58.9%
growth [6]: 32.5%
growth [7]: 44.5%
growth [9]: 31.4%
growth [8]: 27.1%

C#CCC(C)(O)/C=C/C1=C(C)CCCC1(C)C (stereo unspecified)
growth [10]: 107%
growth [2]: 101%
growth [3]: 88.7%
growth [4]: 107%
growth [5]: 92.3%
growth [6]: 102%
growth [7]: 106%
growth [9]: 108%
growth [8]: 99.8%

Cc1ccc(NC2CC(=O)N(c3c(C)cc(C)cc3C)C2=O)c(C)c1 (stereo unspecified)
growth [10]: 95.3%
growth [2]: 107%
growth [3]: 104%
growth [4]: 98.6%
growth [5]: 121%
growth [6]: 93.9%
growth [7]: 115%
growth [9]: 104%
growth [8]: 106%

O=c1[nH]ncc(Br)c1Br
growth [1]: 23.9%
growth [2]: 7.24% (active)
growth [3]: 115%
growth [4]: -100% (active)
growth [5]: 122%
growth [6]: 51.2%
growth [7]: -100% (active)
growth [8]: 38.1%

Cn1c(=O)c2c(nc(N3CCCC3)n2C)n(C)c1=O
growth [10]: 100%
growth [2]: 100%
growth [3]: 99.1%
growth [4]: 99.1%
growth [5]: 103%
growth [6]: 98.5%
growth [7]: 110%
growth [9]: 105%
growth [8]: 103%

Cc1ccc2c(c1)c(-c1nc(-c3c[nH]c4ncccc34)cs1)cn2C
growth [1]: 72.7%
growth [2]: 104%
growth [3]: 68.6%
growth [5]: 102%
growth [6]: 99.2%
growth [7]: 139%
growth [9]: 109%
growth [8]: 89.4%

CC(c1ccccc1)N1C(=O)C(C2SC(=S)N(C(C)c3ccccc3)C2=O)SC1=S (stereo unspecified)
growth [10]: 41.4%
growth [2]: 96.6%
growth [3]: 98.8%
growth [4]: 97.2%
growth [5]: 106%
growth [6]: 76.5%
growth [7]: 76.8%
growth [9]: 96%
growth [8]: 97.9%

CCCC1CCCCN1C(=O)OCC(C)C (stereo unspecified)
growth [1]: 108%
growth [2]: 105%
growth [4]: 113%
growth [5]: 110%
growth [6]: 101%
growth [7]: 112%
growth [9]: 102%
growth [8]: 137%

OCC(CO)(CCl)CCl
growth [10]: 95.6%
growth [2]: 101%
growth [4]: 109%
growth [5]: 88.5%
growth [6]: 109%
growth [7]: 105%
growth [9]: 105%

Cc1ccc(-c2ccc(/C=C(\C#N)c3nc(-c4ccco4)cs3)o2)cc1
growth [10]: 89.8%
growth [2]: 99.8%
growth [3]: 77.5%
growth [4]: 28.1%
growth [6]: 63.5%
growth [7]: 112%
growth [9]: 107%
growth [8]: 103%

Cc1cc(N=O)cc(C(C)(C)C)c1O
growth [10]: 98.9%
growth [2]: 103%
growth [3]: 108%
growth [4]: 97.7%
growth [6]: 98.6%
growth [7]: 105%
growth [9]: 90.8%
growth [8]: 99.3%

Cc1oc(-c2ccccc2Cl)cc1C(=O)Nc1ccc(S(N)(=O)=O)cc1
growth [10]: 101%
growth [2]: 98.1%
growth [3]: 102%
growth [4]: 96.8%
growth [5]: 98.5%
growth [6]: 113%
growth [7]: 117%
growth [9]: 101%
growth [8]: 102%

Cn1cc(-c2nc(-c3c[nH]c4ncccc34)cs2)c2cc(Br)ccc21
growth [1]: 72.6%
growth [2]: 104%
growth [3]: 82.9%
growth [5]: 91.9%
growth [6]: 76%
growth [7]: 118%
growth [9]: 98%
growth [8]: 75%

CN(C)CCCCC(C(=O)CBr)(c1ccccc1)c1ccccc1
growth [10]: 8.41% (active)
growth [2]: 25.8%
growth [3]: 45.2%
growth [4]: 12.1%
growth [6]: 44.4%
growth [7]: -44% (active)
growth [9]: 24.2%
growth [8]: 43.9%

CCCCCC1CCCCN1C(=O)OCC (stereo unspecified)
growth [1]: 103%
growth [2]: 107%
growth [3]: 94.7%
growth [4]: 105%
growth [5]: 98.5%
growth [6]: 104%
growth [7]: 109%
growth [9]: 110%
growth [8]: 111%

N=C(N)c1ccc(S(N)(=O)=O)cc1
growth [1]: 128%
growth [2]: 100%
growth [3]: 88.2%
growth [4]: 102%
growth [5]: 115%
growth [6]: 110%
growth [7]: 113%
growth [8]: 97.5%

N#CC1=C(N)Oc2c(c(N)nn2-c2ccccc2)C1c1ccc(Cl)cc1 (stereo unspecified)
growth [10]: 95.8%
growth [2]: 95.4%
growth [3]: 102%
growth [4]: 105%
growth [5]: 81.7%
growth [6]: 84.5%
growth [7]: 109%
growth [9]: 97%
growth [8]: 101%

COc1ccc(C2(Cl)c3ccccc3N(c3ccccc3)c3ccccc32)cc1
growth [10]: 3.25% (active)
growth [3]: 17%
growth [4]: 3.18% (active)
growth [5]: -11.1% (active)
growth [6]: 17.5%
growth [7]: -43.9% (active)
growth [9]: -12.9% (active)
growth [8]: 21.4%

OCC1OC(n2cnc3c(Cl)ncnc32)CC1O (stereo unspecified)
growth [1]: 98.3%
growth [2]: 104%
growth [3]: 101%
growth [4]: 120%
growth [5]: 104%
growth [6]: 98.9%
growth [7]: 115%
growth [9]: 108%
growth [8]: 118%

CCSc1ncnc2c1ncn2C1OC(CO)C(O)C1O (stereo unspecified)
growth [1]: 38.5%
growth [2]: 29.5%
growth [3]: 29.5%
growth [4]: 46.1%
growth [5]: 41.3%
growth [6]: 2.14% (active)
growth [7]: 23.4%
growth [8]: 25.4%

Cc1ccc2[nH]cc(-c3nc(-c4cn(C)c5ncccc45)cs3)c2c1
growth [1]: 62.7%
growth [2]: 85.8%
growth [3]: 108%
growth [5]: 102%
growth [6]: 108%
growth [7]: 106%
growth [9]: 99%
growth [8]: 66.7%

c1ccc2c(-c3nc(-c4c[nH]c5ncccc45)cs3)c[nH]c2c1
growth [1]: 76.7%
growth [2]: 98.4%
growth [3]: 119%
growth [5]: 88.6%
growth [6]: 59.3%
growth [7]: 102%
growth [9]: 110%
growth [8]: 107%

N#C/C(=C\c1ccc(-c2ccc(F)cc2)o1)c1nc(-c2ccco2)cs1
growth [10]: 86.3%
growth [2]: 102%
growth [3]: 65.1%
growth [4]: 19.2%
growth [5]: 103%
growth [6]: 60%
growth [7]: 105%
growth [9]: 109%
growth [8]: 107%

CN(CSc1ccc(Cl)cc1)c1ccc(CSc2ccc(Cl)cc2)cc1
growth [1]: 18%
growth [3]: 120%
growth [4]: 67.9%
growth [5]: 108%
growth [6]: 42.9%
growth [7]: 62.6%
growth [9]: 93.3%

CC(C)(C)CC(C)(C)c1ccc(OCCOCC[N+](C)(C)CC(=O)[O-])cc1
growth [10]: 94.8%
growth [2]: 105%
growth [3]: 102%
growth [5]: 109%
growth [6]: 100%
growth [7]: 113%
growth [9]: 114%
growth [8]: 111%

O=C(/C=C/c1ccc2ccccc2c1)Nc1ncc(Cc2ccccc2)s1
growth [10]: 16.9%
growth [2]: 59.8%
growth [3]: 49.5%
growth [4]: -37.5% (active)
growth [5]: 87.8%
growth [6]: 55.6%
growth [7]: 10%
growth [9]: 29.2%
growth [8]: 32.3%
